Data taken from PubChem BioAssay AID1159580 (chemical genetic matrix, 2015).
Hit rate of the full screen: of about 5,500 compounds, about 2,000 (36%) were called active. Not shown: some 18% with an inconclusive outcome. Cut-off read from the data, not from the text of the source: active = normalized growth mostly below about 0.91 (no sharp cut-off); inconclusive = no clear call, values can overlap the other calls; inactive = mostly above about 0.92. This is one part of the list.

Assay: chemical genetic growth profiling, strain panel (AID 1159580);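 note: tested at 20 µM; growth read once vehicle control cultures reached saturation at 30 °C; 1 = growth at the plate median or of vehicle wells; lower values mean less growth of the strain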
Conditions: growth OD

Measured: normalized growth

COc1ccc2c3c1O[C@H]1C[C@@H](O)C=C[C@@]31CCN(C)C2
inactive: S. cerevisiae deletion strains, locus YJR075W, strain HOC1, active compounds read low 0.947 | S. cerevisiae deletion strains, locus YKL009W, strain mrt4, active compounds read low 1.02 | S. cerevisiae deletion strains, locus YKL068W, active compounds read low 1.02 | S. cerevisiae deletion strains, locus YKL085W, strain MDH1 (second series), active compounds read low 1 | S. cerevisiae deletion strains, locus YKL085W, strain MDH1, active compounds read low 1 | S. cerevisiae deletion strains, locus YKL160W, strain elf1, active compounds read low 0.996 | S. cerevisiae deletion strains, locus YKL190W, strain CNB1, active compounds read low 1.01 | S. cerevisiae deletion strains, locus YKR001C, strain vps1, active compounds read low 1.03 | S. cerevisiae deletion strains, locus YKR026C, strain gcn3, active compounds read low 0.974 | S. cerevisiae deletion strains, locus YKR091W, strain srl3, active compounds read low 0.99 | S. cerevisiae deletion strains, locus YLL001W, strain dnm1, active compounds read low 0.996 | S. cerevisiae deletion strains, locus YLL026W, active compounds read low 0.995 | S. cerevisiae deletion strains, locus YLL041C, strain sdh2, active compounds read low 0.999 | S. cerevisiae deletion strains, locus YLR027C, strain aat2, active compounds read low 0.989 | S. cerevisiae deletion strains, locus YLR039C, strain RIC1, active compounds read low 1.06 | S. cerevisiae deletion strains, locus YLR058C, strain SHM2, active compounds read low 1.01 | S. cerevisiae deletion strains, locus YLR102C, strain apc9, active compounds read low 1.02 | S. cerevisiae deletion strains, locus YLR113W, strain HOG1, active compounds read low 1.01 | S. cerevisiae deletion strains, locus YLR221C, strain rsa3, active compounds read low 1.02 | S. cerevisiae deletion strains, locus YLR258W, strain gsy2, active compounds read low 1 | S. cerevisiae deletion strains, locus YLR262C, strain YPT6 (second series), active compounds read low 0.984 | S. cerevisiae deletion strains, locus YLR262C, strain YPT6, active compounds read low 1.02 | S. cerevisiae deletion strains, locus YLR268W, strain sec22, active compounds read low 0.993 | S. cerevisiae deletion strains, locus YLR320W, strain mms22, active compounds read low 1.01 | S. cerevisiae deletion strains, locus YLR330W, strain CHS5, active compounds read low 1.01 | S. cerevisiae deletion strains, locus YLR342W, strain FKS1 (second series), active compounds read low 1.08 | S. cerevisiae deletion strains, locus YLR342W, strain FKS1, active compounds read low 1.01 | S. cerevisiae deletion strains, locus YLR357W, strain rsc2, active compounds read low 0.962 | S. cerevisiae deletion strains, locus YLR370C, strain arc18, active compounds read low 1 | S. cerevisiae deletion strains, locus YLR371W, strain rom2, active compounds read low 1.02 | S. cerevisiae deletion strains, locus YLR384C, strain iki3, active compounds read low 1.01 | S. cerevisiae deletion strains, locus YLR418C, strain cdc73, active compounds read low 0.991 | S. cerevisiae deletion strains, locus YML016C, strain PPZ1, active compounds read low 1 | S. cerevisiae deletion strains, locus YML032C, strain rad52, active compounds read low 1.04 | S. cerevisiae deletion strains, locus YML120C, strain ndi1, active compounds read low 0.979 | S. cerevisiae deletion strains, locus YML124C, strain tub3, active compounds read low 1.01 | S. cerevisiae deletion strains, locus YMR058W, strain fet3, active compounds read low 0.989 | S. cerevisiae deletion strains, locus YMR078C, strain ctf18, active compounds read low 1.03 | S. cerevisiae deletion strains, locus YMR125W, strain sto1, active compounds read low 0.965 | S. cerevisiae deletion strains, locus YMR129W, active compounds read low 1.01 | S. cerevisiae deletion strains, locus YMR205C, strain PFK2, active compounds read low 0.992 | S. cerevisiae deletion strains, locus YMR223W, strain ubp8, active compounds read low 1.04 | S. cerevisiae deletion strains, locus YMR231W, strain pep5, active compounds read low 1 | S. cerevisiae deletion strains, locus YMR263W, strain SAP30, active compounds read low 0.991 | S. cerevisiae deletion strains, locus YMR307W, strain GAS1, active compounds read low 1.06 | S. cerevisiae deletion strains, locus YNL067W, strain RPL9B, active compounds read low 0.989 | S. cerevisiae deletion strains, locus YNL071W, strain lat1, active compounds read low 1.01 | S. cerevisiae deletion strains, locus YNL128W, strain TEP1, active compounds read low 0.974 | S. cerevisiae deletion strains, locus YNL153C, strain GIM3, active compounds read low 0.982 | S. cerevisiae deletion strains, locus YNL183C, strain NPR1, active compounds read low 0.948 | S. cerevisiae deletion strains, locus YNL209W, strain ssb2, active compounds read low 1 | S. cerevisiae deletion strains, locus YNL233W, strain BNI4, active compounds read low 0.995 | S. cerevisiae deletion strains, locus YNL248C, strain rpa49, active compounds read low 0.996 | S. cerevisiae deletion strains, locus YNL250W, strain rad50, active compounds read low 1.01 | S. cerevisiae deletion strains, locus YNL271C, strain bni1, active compounds read low 1.02 | S. cerevisiae deletion strains, locus YNL298W, strain CLA4, active compounds read low 1.03 | S. cerevisiae deletion strains, locus YNL307C, strain MCK1, active compounds read low 1.05 | S. cerevisiae deletion strains, locus YNL322C, strain KRE1 (second series), active compounds read low 1 | S. cerevisiae deletion strains, locus YNL322C, strain KRE1, active compounds read low 1.01 | S. cerevisiae deletion strains, locus YNR049C, strain mso1, active compounds read low 1.01 | S. cerevisiae deletion strains, locus YNR052C, strain pop2, active compounds read low 1.02 | S. cerevisiae deletion strains, locus YOL006C, strain TOP1, active compounds read low 1.03 | S. cerevisiae deletion strains, locus YOL012C, strain htz1 0.856 | S. cerevisiae deletion strains, locus YOL147C, strain pex11, active compounds read low 1.01 | S. cerevisiae deletion strains, locus YOR001W, strain rrp6, active compounds read low 0.996 | S. cerevisiae deletion strains, locus YOR061W, strain CKA2, active compounds read low 1.01 | S. cerevisiae deletion strains, locus YOR069W, strain VPS5, active compounds read low 1.01 | S. cerevisiae deletion strains, locus YOR070C, strain gyp1, active compounds read low 1.01 | S. cerevisiae deletion strains, locus YOR080W, strain dia2, active compounds read low 0.994 | S. cerevisiae deletion strains, locus YOR083W, strain WHI5, active compounds read low 0.988 | S. cerevisiae deletion strains, locus YOR106W, strain vam3, active compounds read low 1 | S. cerevisiae deletion strains, locus YOR136W, strain idh2, active compounds read low 1.02 | S. cerevisiae deletion strains, locus YOR144C, strain elg1, active compounds read low 1.01 | S. cerevisiae deletion strains, locus YOR184W, strain ser1, active compounds read low 1.06 | S. cerevisiae deletion strains, locus YOR231W, strain MKK1, active compounds read low 0.987 | S. cerevisiae deletion strains, locus YOR265W, strain rbl2, active compounds read low 1 | S. cerevisiae deletion strains, locus YOR270C, strain vph1, active compounds read low 0.965 | S. cerevisiae deletion strains, locus YOR290C, strain snf2, active compounds read low 1.01 | S. cerevisiae deletion strains, locus YOR316C, strain cot1, active compounds read low 1.02 | S. cerevisiae deletion strains, locus YPL051W, strain arl3, active compounds read low 0.988 | S. cerevisiae deletion strains, locus YPL055C, strain LGE1, active compounds read low 0.935 | S. cerevisiae deletion strains, locus YPL078C, strain atp4, active compounds read low 1 | S. cerevisiae deletion strains, locus YPL106C, strain sse1, active compounds read low 1.01 | S. cerevisiae deletion strains, locus YPL240C, strain hsp82, active compounds read low 1.03 | S. cerevisiae deletion strains, locus YPL241C, strain CIN2, active compounds read low 1.01 | S. cerevisiae deletion strains, locus YPL256C, strain CLN2, active compounds read low 1.01 | S. cerevisiae deletion strains, locus YPR119W, strain clb2, active compounds read low 1 | S. cerevisiae deletion strains, locus YPR141C, strain kar3, active compounds read low 1.01 | S. cerevisiae deletion strains, locus YPR163C, strain tif3, active compounds read low 1.01 | S. cerevisiae deletion strains, locus YPR167C, strain met16, active compounds read low 1.01 | S. cerevisiae deletion strains, strain wtn01, active compounds read low 1 | S. cerevisiae strains, strain wild type, active compounds read low 1.02
